Experimental data reported in PubChem BioAssay AID1159580 (chemical genetic matrix, 2015).
Hit rate of the full screen: of about 5,500 compounds, about 2,000 (36%) were called active. Inconclusive results (about 18%) are left out. The list shows a part of the results. Unmarked numbers belong to inactive results. Rule as the data show it: active = normalized growth mostly below about 0.91 (no sharp cut-off); inconclusive = no clear call, values can overlap the other calls; inactive = mostly above about 0.92.

Experiment: chemical genetic growth profiling, strain panel (AID 1159580);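 also: tested at 20 µM; growth read once vehicle control cultures reached saturation at 30 °C; 1 = growth at the plate median or of vehicle wells; lower values mean less growth of the strain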
Conditions: S. cerevisiae deletion strains, growth OD

## c1ccc(N=Nc2ccc(Nc3ccccc3)cc2)cc1
Locus YAL013W, strain DEP1, stronger effect = lower value
  normalized growth: 0.916 (active)
Locus YBR229C, strain ROT2, stronger effect = lower value
  normalized growth: 0.823 (active)
Locus YCL061C, strain MRC1, stronger effect = lower value
  normalized growth: 0.89 (active)
Locus YDL101C, strain DUN1, stronger effect = lower value
  normalized growth: 0.977
Locus YDL134C, strain PPH21, stronger effect = lower value
  normalized growth: 0.825 (active)
Locus YDR150W, strain NUM1, stronger effect = lower value
  normalized growth: 0.906
Locus YEL061C, strain CIN8, stronger effect = lower value
  normalized growth: 0.74 (active)
Locus YGR078C, strain PAC10, stronger effect = lower value
  normalized growth: 0.897 (active)
Locus YGR229C, strain SMI1, stronger effect = lower value
  normalized growth: 0.984
Locus YHR030C, strain SLT2, stronger effect = lower value
  normalized growth: 0.57 (active)
Locus YHR087W, strain rtc3, stronger effect = lower value
  normalized growth: 0.751 (active)
Locus YJR043C, strain POL32, stronger effect = lower value
  normalized growth: 0.91 (active)
Locus YJR075W, strain HOC1, stronger effect = lower value
  normalized growth: 0.754 (active)
Locus YLR039C, strain RIC1, stronger effect = lower value
  normalized growth: 0.425 (active)
Locus YLR058C, strain SHM2 (second series), stronger effect = lower value
  normalized growth: 0.964
Locus YLR085C, strain ARP6, stronger effect = lower value
  normalized growth: 0.389 (active)
Locus YLR262C, strain YPT6, stronger effect = lower value
  normalized growth: 0.37 (active)
Locus YML094W, strain GIM5, stronger effect = lower value
  normalized growth: 0.812 (active)
Locus YMR219W, strain ESC1, stronger effect = lower value
  normalized growth: 0.92 (active)
Locus YMR263W, strain SAP30, stronger effect = lower value
  normalized growth: 0.9 (active)
Locus YMR307W, strain GAS1, stronger effect = lower value
  normalized growth: 0.405 (active)
Locus YNL128W, strain TEP1, stronger effect = lower value
  normalized growth: 0.913 (active)
Locus YNL153C, strain GIM3, stronger effect = lower value
  normalized growth: 0.914 (active)
Locus YNL298W, strain CLA4 (second series), stronger effect = lower value
  normalized growth: 0.79 (active)
Locus YNL322C, strain KRE1, stronger effect = lower value
  normalized growth: 1
Locus YNR030W, strain Alg12, stronger effect = lower value
  normalized growth: 0.737 (active)
Locus YPL055C, strain LGE1, stronger effect = lower value
  normalized growth: 0.626 (active)
Locus YPL241C, strain CIN2, stronger effect = lower value
  normalized growth: 0.75 (active)
Locus YPR135W, strain CTF4, stronger effect = lower value
  normalized growth: 0.748
